{"source": "PubChem BioAssay (Tox21)", "note": "Records with an inconclusive call do not appear. A number with no mark means an inactive call. The call rests on the fitted dose curve. On the % scale 0 is the no-effect control and ±100 the full control effect.", "data": [{"experiment": "qHTS assay to identify small molecule agonists of the hypoxia (HIF-1) signaling pathway - cell viability counter screen (AID 1224844); further: nearly all actives have a fitted effect of over 50% in size", "conditions": "HRE-bla ME-180 viability, CellTiter-Glo luminescence, 17 h; series mostly up to 76.8 µM; activity change, negative = cytotoxicity: at the top concentration", "source_text": "National Center for Advancing Translational Sciences [NCATS]\nNIH Chemical Genomics Center [NCGC]\nU.S. Environmental Protection Agency [EPA]\nNational Institutes of Environmental Health Sciences [NIEHS]\nNational Toxicology Program [NTP]\nU.S. Food and Drug Administration [FDA]\nHypoxia-inducible factor-1 (HIF-1) is the major hypoxia-regulated transcription factor that controls cellular responses to low oxygen concentration. HIF-1 is composed of two subunits: hypoxia responsive HIF-1-alpha and constitutively expressed HIF-1-beta, which is also known as aryl hydrocarbon receptor nuclear translocator. During hypoxic conditions, HIF-1-alpha heterodimerizes with HIF-1-beta and translocates into the nucleus where the HIF-1 complex binds to the hypoxia-response element (HRE) and activates expression of target genes such as VEGF (vascular endothelial growth factor). The HIF-1 pathway is essential to normal growth and development, and is involved in the pathophysiology of cancer, inflammation, and ischemia.\nUsing a beta-lactamase reporter-gene under control of the hypoxia response element, a cell-based assay [CellSensor(TM) HRE-bla ME-180 from Life Technologies, Carlsbad, CA] was used to measure hypoxia-induced signaling. Tox21 10K library compounds were measured for their ability to induce the reporter gene activity. The cytotoxicity of the Tox21 compound library against HRE-bla ME-180 cell line was tested in parallel by measuring cell viability using CellTiter-Glo assay (Promega, Madison, WI) in the same assay wells.\nTox21 Assay Protocol Summary:\nHRE-bla ME-180 cells were dispensed at 2,000 cells per well in 6 uL of assay medium containing 0.5% dialyzed FBS into black wall/clear-bottom 1536-well plates using a Multidrop Combi (Thermo Scientific, Waltham, MA) dispenser. After the assay plates were incubated at 37C and 5% CO2 for 5 hrs, 23 nL of compounds dissolved in DMSO, positive controls or DMSO only was transferred to each well of the assay plate using a Pintool station (Kalypsys, San Diego, CA). The assay plates were incubated at 37C and 5% CO2 for 17 hrs. One uL of LiveBLAzerTM B/G FRET substrate (CCF4-AM) (Life Technologies) was added to each well using a Flying Reagent Dispenser (FRD, Aurora Discovery, San Diego, CA). After 2 hr incubation at room temperature, fluorescence intensity (405 nm excitation, 460 nm and 530 nm emissions) was measured using an Envision plate reader (PerkinElmer, Shelton, CT). For cytotoxicity, 4 ul/well of CellTiter-Glo reagent was added into the assay plates using an FRD. After 30 min incubation at room temperature, the luminescence intensity was measured using a ViewLux plate reader (PerkinElmer).", "values": [{"smiles": "c1cc(CN2CCCCC2)cc(OCCCNc2nc3ccccc3s2)c1", "activity change, negative = cytotoxicity": "-3.67% [at 35.3 µM]"}, {"smiles": "C=CC(=O)N1CCOCC1", "activity change, negative = cytotoxicity": "9.7%"}, {"smiles": "CCCCCCCCCCCCCCCCCC(=O)OCCCCCCCCCCCCCC(C)C", "activity change, negative = cytotoxicity": "-0.0957%"}, {"smiles": "O=C(O)CCNC(=O)c1ccc(N=Nc2ccc(O)c(C(=O)O)c2)cc1", "activity change, negative = cytotoxicity": "3.19% [at 35.3 µM]"}, {"smiles": "COc1cc(C(=O)N2CCOCC2)cc(OC)c1OC", "activity change, negative = cytotoxicity": "3.43% [at 35.3 µM]"}, {"smiles": "N#CCc1ccccc1[N+](=O)[O-]", "activity change, negative = cytotoxicity": "-18.5%"}, {"smiles": "CCOC(=O)Nc1ccc2c(c1)N(C(=O)CCN1CCOCC1)c1ccccc1S2", "activity change, negative = cytotoxicity": "7.29% [at 35.3 µM]"}, {"smiles": "O=C(O)c1cccc(C(=O)O)n1", "activity change, negative = cytotoxicity": "0.992%"}, {"smiles": "C#CC(C)(O)CC(C)C", "note": "(stereo not given)", "activity change, negative = cytotoxicity": "7.43%"}, {"smiles": "CCCCC1CCCCC(=O)O1", "note": "(stereo not given)", "activity change, negative = cytotoxicity": "0.663%"}, {"smiles": "CC(C)c1ccc2oc3nc(N)c(C(=O)O)cc3c(=O)c2c1", "activity change, negative = cytotoxicity": "-13.1% [at 35.3 µM]"}, {"smiles": "NC(=O)CCCCC1CCSS1", "note": "(stereo not given)", "activity change, negative = cytotoxicity": "12.7% [at 35.3 µM]"}, {"smiles": "CC(=O)N[C@@H](CCC(N)=O)C(=O)O", "activity change, negative = cytotoxicity": "4.14% [at 35.3 µM]"}, {"smiles": "CCN(CC)C(=O)c1ccc(O)c(OC)c1", "activity change, negative = cytotoxicity": "8.56% [at 35.3 µM]"}, {"smiles": "CCOC(=O)Cn1c(=O)sc2cccc(Cl)c21", "activity change, negative = cytotoxicity": "-8%"}, {"smiles": "CCN1CCCC(OC(=O)C(c2ccccc2)c2ccccc2)C1", "note": "(stereo not given)", "activity change, negative = cytotoxicity": "-13% [at 35.3 µM]"}, {"smiles": "CC12CCC(CC1=O)C2(C)C", "note": "(stereo not given)", "activity change, negative = cytotoxicity": "0.0554%"}, {"smiles": "COc1ccc(COC=O)cc1", "activity change, negative = cytotoxicity": "3.07%"}, {"smiles": "Oc1ccc2c(c1)OC[C@@H](N1CCC(O)(c3ccc(F)cc3)CC1)[C@H]2O", "activity change, negative = cytotoxicity": "1.3% [at 35.3 µM]"}, {"smiles": "CC(C)N1C(=O)c2ccccc2C1=O", "activity change, negative = cytotoxicity": "-0.881%"}, {"smiles": "CCCC(C)CO", "note": "(stereo not given)", "activity change, negative = cytotoxicity": "6.23%"}, {"smiles": "NCCN1CCNC1=O", "activity change, negative = cytotoxicity": "-0.914%"}, {"smiles": "CC(C)COC(=O)c1ccccc1O", "activity change, negative = cytotoxicity": "4.49%"}, {"smiles": "C=C(C)C(=O)NCCCN(C)C", "activity change, negative = cytotoxicity": "2.54%"}, {"smiles": "CCN1CCN(c2cc3c(cc2F)c(=O)c(C(=O)O)cn3C2CC2)CC1", "activity change, negative = cytotoxicity": "7.37% [at 35.3 µM]"}, {"smiles": "Nc1ccn(C2CO[C@H](CO)O2)c(=O)n1", "note": "(stereo not given in full)", "activity change, negative = cytotoxicity": "-3.61% [at 35.3 µM]"}, {"smiles": "CCCC(=O)O[C@]1(C(=O)CCl)[C@@H](C)C[C@H]2[C@@H]3CCC4=CC(=O)C=C[C@]4(C)[C@@]3(F)C(=O)C[C@@]21C", "activity change, negative = cytotoxicity": "-3.13% [at 35.3 µM]"}, {"smiles": "CCCCCCCCCCCCCCCCCCOCC(O)CO", "note": "(stereo not given)", "activity change, negative = cytotoxicity": "-3.98% [at 35.3 µM]"}, {"smiles": "OCc1ccccn1", "activity change, negative = cytotoxicity": "-1.01% [at 35.3 µM]"}, {"smiles": "Cc1nccn1CC1CCc2c(c3ccccc3n2C)C1=O", "note": "(stereo not given)", "activity change, negative = cytotoxicity": "-1.44% [at 35.3 µM]"}, {"smiles": "CC1CCN(CCCC(=O)c2ccc(F)cc2)CC1", "activity change, negative = cytotoxicity": "-1.5% [at 35.3 µM]"}, {"smiles": "CCCCCOC(=O)Nc1nc(=O)n([C@@H]2O[C@H](C)[C@@H](O)[C@H]2O)cc1F", "activity change, negative = cytotoxicity": "-1.15% [at 35.3 µM]"}, {"smiles": "CC1(C)OC(=O)Nc2ccc(Br)cc21", "activity change, negative = cytotoxicity": "4.26% [at 35.3 µM]"}, {"smiles": "COC[C@H](c1ccc(C(F)(F)F)cc1)N1CCN(C2(C)CCN(C(=O)c3c(C)ncnc3C)CC2)C[C@H]1C", "activity change, negative = cytotoxicity": "-12.3% [at 35.3 µM]"}, {"smiles": "OCC(CO)(CO)COCC(CO)(CO)CO", "activity change, negative = cytotoxicity": "-9.3%"}, {"smiles": "Nc1cc(C(Cl)=C(Cl)Cl)c(S(N)(=O)=O)cc1S(N)(=O)=O", "activity change, negative = cytotoxicity": "2.61% [at 35.3 µM]"}, {"smiles": "NS(=O)(=O)c1cc2c(cc1Cl)NC(CSCc1ccccc1)=NS2(=O)=O", "activity change, negative = cytotoxicity": "1.53% [at 35.3 µM]"}, {"smiles": "COc1cccc(Br)c1", "activity change, negative = cytotoxicity": "-8.3%"}, {"smiles": "CC1=CC(=O)CCC1", "activity change, negative = cytotoxicity": "-0.705%"}, {"smiles": "CN(C)CCOC(c1ccc(Cl)cc1)c1ccccn1", "note": "(stereo not given)", "activity change, negative = cytotoxicity": "-0.908% [at 35.3 µM]"}]}]}
